Measurements from PubChem BioAssay (NCI).
The panel holds about 79,000 compounds, 15% with a hit somewhere; the sample as a whole holds those more often. A number with no mark means an inactive call. Calls of active or inactive are those of the source. Rule as the data show it: active = growth inhibition above about 70%; inactive = the rest.

Tests used:
[1] = NCI Yeast Anticancer Drug Screen. Data for the rad50 strain (AID 155);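 also: 0% = growth of vehicle-only cultures of the same strain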; settings: S. cerevisiae rad50 strain growth inhibition, stronger effect = higher value
Summary of the method: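 Growth of the mutant yeast was measured after compound exposure and referenced to vehicle-treated cultures.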

[2] = NCI Yeast Anticancer Drug Screen. Data for the mec2-1 strain (AID 157); settings: S. cerevisiae mec2-1 strain, stronger effect = higher value
Summary of the method: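 Test agents were screened against the mec2-1 yeast strain, with defined DNA repair or cell cycle alteration. Growth was scored as inhibition against vehicle-only controls.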

[3] = NCI Yeast Anticancer Drug Screen. Data for the sgs1 mgt1 strain (AID 161);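 also: 0% = growth of cultures given vehicle only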; settings: S. cerevisiae sgs1 mgt1 strain, stronger effect = higher value
Summary of the method: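 Genetically altered yeast, compound exposure, growth inhibition relative to vehicle.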

[4] = NCI Yeast Anticancer Drug Screen. Data for the cln2 rad14 strain (AID 165);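 also: 0% = growth equal to vehicle treated cultures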; settings: S. cerevisiae cln2 rad14 strain, stronger effect = higher value
Summary of the method: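 Growth of compound-exposed yeast (cln2 rad14 genotype) measured and expressed as inhibition relative to vehicle.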

[5] = NCI Yeast Anticancer Drug Screen. Data for the bub3 strain (AID 167); settings: S. cerevisiae bub3 mutant strain, stronger effect = higher value
Summary of the method: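 Whole-cell yeast assay. The mutant strain was incubated with compounds, and growth inhibition was determined by comparison with vehicle-treated cells.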

[6] = NCI Yeast Anticancer Drug Screen. Data for the mlh1 rad18 strain (AID 175); settings: S. cerevisiae mlh1 rad18 strain growth inhibition, stronger effect = higher value
Summary of the method: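 In this whole-cell yeast screen, a strain with altered DNA damage repair is challenged with compound, and its growth is measured against matched vehicle-treated controls.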

[7] = at 5.0 µM (retest, dose inferred, filed as 0.5)
[8] = at 50.0 µM (retest, dose inferred, filed as 5.0)

## Cn1cc(/C=C/[N+](=O)[O-])c2ccccc21
[1]; [7]
  growth inhibition: 7%
[1]; [8]
  growth inhibition: 95% (active)
[1]; at 50.0 µM
  growth inhibition: 97.1% (active)
[2]; [7]
  growth inhibition: -2%
[2]; [8]
  growth inhibition: 96% (active)
[2]; at 50.0 µM
  growth inhibition: 97.3% (active)
[3]; [7]
  growth inhibition: 2%
[3]; [8]
  growth inhibition: 97% (active)
[3]; at 50.0 µM
  growth inhibition: 98.4% (active)
[4]; [7]
  growth inhibition: 26%
[4]; [8]
  growth inhibition: 98% (active)
[4]; at 50.0 µM
  growth inhibition: 96.5% (active)
[5]; [7]
  growth inhibition: 22%
[5]; [8]
  growth inhibition: 97% (active)
[5]; at 50.0 µM
  growth inhibition: 97.7% (active)
[6]; [7]
  growth inhibition: 19%
[6]; [8]
  growth inhibition: 97% (active)
[6]; at 50.0 µM
  growth inhibition: 97.3% (active)

## [Br][Cd][Br].c1ccc([PH+](c2ccccc2)c2ccccc2)cc1.c1ccc([PH+](c2ccccc2)c2ccccc2)cc1
[1]; [7]
  growth inhibition: 29%
[1]; [8]
  growth inhibition: 95% (active)
[1]; at 50.0 µM
  growth inhibition: 97.5% (active)
[2]; [7]
  growth inhibition: 20%
[2]; [8]
  growth inhibition: 84% (active)
[2]; at 50.0 µM
  growth inhibition: 89.5% (active)
[3]; [7]
  growth inhibition: 18%
[3]; [8]
  growth inhibition: 55%
[3]; at 50.0 µM
  growth inhibition: 94.9% (active)
[4]; [7]
  growth inhibition: 4%
[4]; [8]
  growth inhibition: 89% (active)
[4]; at 50.0 µM
  growth inhibition: 92.4% (active)
[5]; [7]
  growth inhibition: 21%
[5]; [8]
  growth inhibition: 93% (active)
[5]; at 50.0 µM
  growth inhibition: 92.5% (active)
[6]; [7]
  growth inhibition: 18%
[6]; [8]
  growth inhibition: 92% (active)
[6]; at 50.0 µM
  growth inhibition: 94.7% (active)

## O=[N+]([O-])c1cc(S(=O)(=O)F)ccc1S
[1]; [7]
  growth inhibition: -76%
[1]; [8]
  growth inhibition: 89% (active)
[1]; at 50.0 µM
  growth inhibition: 91.2% (active)
[2]; [7]
  growth inhibition: -32%
[2]; [8]
  growth inhibition: 93% (active)
[2]; at 50.0 µM
  growth inhibition: 77.5% (active)
[3]; [7]
  growth inhibition: -34%
[3]; [8]
  growth inhibition: 88% (active)
[3]; at 50.0 µM
  growth inhibition: 88.9% (active)
[4]; [7]
  growth inhibition: -40%
[4]; [8]
  growth inhibition: 90% (active)
[4]; at 50.0 µM
  growth inhibition: 86.7% (active)
[5]; [7]
  growth inhibition: -59%
[5]; [8]
  growth inhibition: 90% (active)
[5]; at 50.0 µM
  growth inhibition: 91.8% (active)
[6]; [7]
  growth inhibition: -103%
[6]; [8]
  growth inhibition: 92% (active)
[6]; at 50.0 µM
  growth inhibition: 95.8% (active)

## COc1cc(C2c3cc4c(cc3[C@@H](Nc3ccc(F)cc3)C3COC(=O)[C@H]23)OCO4)cc(OC)c1O (some centres not stated)
[1]; [7]
  growth inhibition: 96% (active)
[1]; [8]
  growth inhibition: 96% (active)
[1]; at 50.0 µM
  growth inhibition: 85.3% (active)
[2]; [7]
  growth inhibition: 97% (active)
[2]; [8]
  growth inhibition: 98% (active)
[2]; at 50.0 µM
  growth inhibition: 91.2% (active)
[3]; [7]
  growth inhibition: 94% (active)
[3]; [8]
  growth inhibition: 99% (active)
[3]; at 50.0 µM
  growth inhibition: 88.9% (active)
[4]; [7]
  growth inhibition: 41%
[4]; [8]
  growth inhibition: 99% (active)
[4]; at 50.0 µM
  growth inhibition: 87.8% (active)
[5]; [7]
  growth inhibition: 99% (active)
[5]; [8]
  growth inhibition: 99% (active)
[5]; at 50.0 µM
  growth inhibition: 88.6% (active)
[6]; [7]
  growth inhibition: 95% (active)
[6]; [8]
  growth inhibition: 95% (active)
[6]; at 50.0 µM
  growth inhibition: 88.1% (active)

## [Cl][Hg][Cl].c1ccc(CSc2ccccc2)cc1
[1]; [7]
  growth inhibition: 99% (active)
[1]; [8]
  growth inhibition: 99% (active)
[1]; at 50.0 µM
  growth inhibition: 99% (active)
[2]; [7]
  growth inhibition: 100% (active)
[2]; [8]
  growth inhibition: 100% (active)
[2]; at 50.0 µM
  growth inhibition: 99.7% (active)
[3]; [7]
  growth inhibition: 100% (active)
[3]; [8]
  growth inhibition: 99% (active)
[3]; at 50.0 µM
  growth inhibition: 99.3% (active)
[4]; [7]
  growth inhibition: 99% (active)
[4]; [8]
  growth inhibition: 99% (active)
[4]; at 50.0 µM
  growth inhibition: 99.4% (active)
[5]; [7]
  growth inhibition: 99% (active)
[5]; [8]
  growth inhibition: 99% (active)
[5]; at 50.0 µM
  growth inhibition: 99.2% (active)
[6]; [7]
  growth inhibition: 99% (active)
[6]; [8]
  growth inhibition: 99% (active)
[6]; at 50.0 µM
  growth inhibition: 99.5% (active)

## O=C1C(=O)c2ccccc2-c2ccccc21.O=C1C(=O)c2ccccc2-c2ccccc21.[Hg]
[1]; [7]
  growth inhibition: 100% (active)
[1]; [8]
  growth inhibition: 96% (active)
[1]; at 50.0 µM
  growth inhibition: 12.2%
[2]; [7]
  growth inhibition: 100% (active)
[2]; [8]
  growth inhibition: 97% (active)
[2]; at 50.0 µM
  growth inhibition: -7.3%
[3]; [7]
  growth inhibition: 100% (active)
[3]; [8]
  growth inhibition: 96% (active)
[3]; at 50.0 µM
  growth inhibition: -6.8%
[4]; [7]
  growth inhibition: 100% (active)
[4]; [8]
  growth inhibition: 97% (active)
[4]; at 50.0 µM
  growth inhibition: 29.8%
[5]; [7]
  growth inhibition: 100% (active)
[5]; [8]
  growth inhibition: 96% (active)
[5]; at 50.0 µM
  growth inhibition: -13.8%
[6]; [7]
  growth inhibition: 98% (active)
[6]; [8]
  growth inhibition: 93% (active)
[6]; at 50.0 µM
  growth inhibition: 12.3%

## Cc1cn(CC2C=CC(CS[As](C)C)O2)c(=O)[nH]c1=O (configuration not stated)
[1]; [7]
  growth inhibition: 7%
[1]; [8]
  growth inhibition: 75% (active)
[1]; at 50.0 µM
  growth inhibition: 69.7%
[2]; [7]
  growth inhibition: 1%
[2]; [8]
  growth inhibition: 83% (active)
[2]; at 50.0 µM
  growth inhibition: 92.2% (active)
[3]; [7]
  growth inhibition: 4%
[3]; [8]
  growth inhibition: 98% (active)
[3]; at 50.0 µM
  growth inhibition: 94.8% (active)
[4]; [7]
  growth inhibition: 0%
[4]; [8]
  growth inhibition: 95% (active)
[4]; at 50.0 µM
  growth inhibition: 72% (active)
[5]; [7]
  growth inhibition: 0%
[5]; [8]
  growth inhibition: 45%
[5]; at 50.0 µM
  growth inhibition: 53%
[6]; [7]
  growth inhibition: -1%
[6]; [8]
  growth inhibition: 84% (active)
[6]; at 50.0 µM
  growth inhibition: 99.1% (active)

## O=P1(Oc2ccccc2)C(c2ccccc2)C(c2ccccc2)=NN1c1ccccc1 (configuration not stated)
[1]; [7]
  growth inhibition: 29%
[1]; [8]
  growth inhibition: 29%
[1]; at 50.0 µM
  growth inhibition: 90.7% (active)
[2]; [7]
  growth inhibition: 12%
[2]; [8]
  growth inhibition: 12%
[2]; at 50.0 µM
  growth inhibition: 91% (active)
[3]; [7]
  growth inhibition: 23%
[3]; [8]
  growth inhibition: 23%
[3]; at 50.0 µM
  growth inhibition: 89.2% (active)
[4]; [7]
  growth inhibition: 23%
[4]; [8]
  growth inhibition: 23%
[4]; at 50.0 µM
  growth inhibition: 90.8% (active)
[5]; [7]
  growth inhibition: 5%
[5]; [8]
  growth inhibition: 5%
[5]; at 50.0 µM
  growth inhibition: 90.1% (active)
[6]; [7]
  growth inhibition: 11%
[6]; [8]
  growth inhibition: 11%
[6]; at 50.0 µM
  growth inhibition: 89.6% (active)

## CC(=O)C1CCC2C3CCC4CC([N+]5(C)CCCCC5)CCC4(C)C3CCC12C (configuration not stated)
[1]; [7]
  growth inhibition: 2%
[1]; [8]
  growth inhibition: 29%
[1]; at 50.0 µM
  growth inhibition: 82.3% (active)
[2]; [7]
  growth inhibition: 17%
[2]; [8]
  growth inhibition: 71% (active)
[2]; at 50.0 µM
  growth inhibition: 79.9% (active)
[3]; [7]
  growth inhibition: 10%
[3]; [8]
  growth inhibition: 87% (active)
[3]; at 50.0 µM
  growth inhibition: 97.5% (active)
[4]; [7]
  growth inhibition: 8%
[4]; [8]
  growth inhibition: 31%
[4]; at 50.0 µM
  growth inhibition: 81.1% (active)
[5]; [7]
  growth inhibition: 8%
[5]; [8]
  growth inhibition: 64%
[5]; at 50.0 µM
  growth inhibition: 86.5% (active)
[6]; [7]
  growth inhibition: 18%
[6]; [8]
  growth inhibition: 65%
[6]; at 50.0 µM
  growth inhibition: 92% (active)
